This is a sample that favours compounds with a hit; in the whole collection about 1.4% have one here.
S1P2 agonist: agonists of human S1P2 receptor; O95136; S1P2-expressing cell line, agonist reporter read-out; activation, % at 4.5 µM; 97,000 tested, 0.46% active; AID 729; in the data active = activation above about 16%;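 also: 0% = vehicle low control and 100% = maximal reference agonist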
Mac1 fbg inh: inhibitors of human CD11b/CD18 binding to fibrinogen. K562 CD11b/CD18 adhesion to fibrinogen, ATPlite luminescence; Mn2+ added to activate the integrin. inhibition, % at 10 µM. 93,000 tested, 0.54% active;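 active = primary inhibition of 50% or more at 10 µM, then 40% or more on retest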
S1P2 blocker: blocks the human S1P2 receptor; O95136; 97,000 tested, 0.21% active; inhibition, % at 5 µM; cell-based S1P2 antagonist assay, inhibition at 5 uM; in the data active = inhibition above about 45%;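 also: CRE beta-lactamase reporter cells expressing human S1P2 stimulated with S1P; 0% = agonist at EC80 alone and 100% = agonist plus reference antagonist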
GALR2 agonist: GALR2 (human) receptor agonism; O43603; GALR2-expressing cells, agonist activation read-out; activation, % (no concentration beside the values); 140,000 tested, 0.48% active; AID 803; in the data active = activation above about 5%, passing the limit was not always enough;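 also: 0% = vehicle buffer wells and 100% = reference agonist at full effect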
Target sequence (O43603 whole entry, looked up): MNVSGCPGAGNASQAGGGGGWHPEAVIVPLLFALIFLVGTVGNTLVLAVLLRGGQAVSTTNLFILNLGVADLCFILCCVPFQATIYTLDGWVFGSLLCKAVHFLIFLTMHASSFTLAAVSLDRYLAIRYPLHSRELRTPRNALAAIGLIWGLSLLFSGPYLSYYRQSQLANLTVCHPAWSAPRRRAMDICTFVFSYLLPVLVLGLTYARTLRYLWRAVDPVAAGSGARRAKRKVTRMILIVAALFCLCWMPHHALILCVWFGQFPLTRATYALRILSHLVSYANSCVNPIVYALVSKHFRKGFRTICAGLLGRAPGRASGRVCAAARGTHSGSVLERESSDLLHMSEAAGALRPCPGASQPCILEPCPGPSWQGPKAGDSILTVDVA
Mac1 fbg enh: increases human CD11b/CD18 adhesion to fibrinogen; P05107+P11215; K562 CD11b/CD18 adhesion to fibrinogen, ATPlite luminescence; activation, % at 10 µM; 93,000 tested, 0.07% active; AID 1499;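 active = 10 µM primary screen giving 50% or more activity, confirmed by 40% or more on retest at that dose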
GALR2 antag: GALR2 (human) receptor antagonism | O43603 | GALR2-expressing cells, antagonist mode | inhibition, % at 4 µM | 140,000 tested, 0.39% active; in the data active = inhibition above about 27%;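 also: cells stimulated with galanin 1-16 at roughly its EC80; 0% = agonist challenge control and 100% = basal control without agonist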
GALR2 ag confirm: GALR2 (human) agonism confirmed; activation, % at 5.6 µM; AID 864; 460 tested, 10% active; shares compounds with GALR2 agonist; GALR2-expressing cells, agonist activation; in the data active = activation above about 8.4%;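 also: 0% = buffer-only vehicle wells and 100% = full reference agonist response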
BLA act counter: beta-lactamase activation, GALR2 counterscreen | CHO NFAT-bla reporter, beta-lactamase FRET activation | 460 tested, 10% active | activation, % at 5.6 µM | shares compounds with GALR2 agonist | AID 865;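 active = activation above the screen-wide mean activation plus 3 SD, cut at about 8% in these data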;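 also: 0% = DMSO with PBS wells and 100% = thapsigargin positive control wells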
An asterisk follows results filed as active; . = no result shown.

SMILES	S1P2 agonist	Mac1 fbg inh	S1P2 blocker	GALR2 agonist	Mac1 fbg enh	GALR2 antag	GALR2 ag confirm	BLA act counter
CCOC(=O)N1CCN(C(=O)c2cccc(OC)c2OC)CC1	-1.7	-9.5	-11.9	0.2	-0.5	-22.1	.	.
Cc1cc(SCC(=O)c2cccs2)n2nc(C)c(-c3ccc(Cl)cc3)c2n1	.	.	.	-1.1	.	9.7	.	.
O=P(C1=C(N2CCOCC2)/C(=C\c2ccccc2)CC1)(N1CCOCC1)N1CCOCC1	-8.6	-14.6	0.2	-0.2	1.2	-0.6	.	.
O=C(NCc1ccc(Cl)cc1)C(=O)NCC1OCCN1S(=O)(=O)c1cccs1 (stereo not drawn)	.	.	.	-0.1	.	0.1	.	.
CCc1ccc(NC(=O)CSc2nnc(CC)c(CC)n2)cc1	-1.7	-0.9	-32.5	22.1*	-5.0	-6.7	-1.3	-4.0
COc1ccc(C(=O)COC(=O)c2ccc(NC(C)=O)cc2)cc1[N+](=O)[O-]	-1.7	-16.0	-15.5	3.3	1.8	-3.7	.	.
CCCOc1ccc(/C(O)=C2/C(=O)C(=O)N(CCN(C)C)C2c2ccco2)cc1 (stereo not drawn)	-7.1	-49.5	11.0	-2.7	5.0	1.1	.	.
CCOc1ccc(Br)cc1S(=O)(=O)Nc1ccc(C(=O)Nc2ccc(C)cc2)cc1	.	.	.	-1.8	.	6.4	.	.
O=c1oc2ccccc2cc1-c1nc2c(s1)CCc1ccccc1-2	.	.	.	10.4*	.	24.6	3.5	2.3
Cc1cccc2sc(NNC(=O)c3ccc(S(=O)(=O)N4CC(C)CC(C)C4)cc3)nc12 (stereo not drawn)	.	.	.	32.9*	.	8.5	7.7	-3.0
Cc1cc2nn(-c3cccc4ccccc34)nc2cc1N	4.2	-19.2	10.6	3.3	7.9	15.0	.	.
CCOC(=O)C1=C(CSc2nc(-c3ccccc3)ccc2C#N)OC(N)=C(C#N)C1c1ccccc1 (stereo not drawn)	-4.7	21.6	-3.5	-1.3	6.6	16.7	.	.
COc1cc(NC(=O)C2CCCCC2)c2ncccc2c1	-2.6	6.7	-1.5	-2.5	-0.3	-1.1	.	.
CCOc1ccc(C2C=C(c3ccccc3)Nc3ncnn32)cc1 (stereo not drawn)	-9.5	-11.3	28.4	-4.5	-2.5	14.1	.	.
O=C(Nc1ccc(N2CCN(c3ccc(O)cc3)CC2)cc1)Oc1ccccc1	-3.3	-8.9	-3.5	12.5*	95.5	7.4	-0.6	-1.7
Cc1c(C(=O)N/N=C/c2ccc(-c3ccccc3[N+](=O)[O-])o2)sc(N)c1C#N	.	.	.	16.1*	.	16.4	9.2*	11.5*
N#Cc1c(-c2ccc(Br)cc2)cc(-c2cccnc2)nc1N	.	.	.	3.4	.	7.2	.	.
CCOc1ccc(Br)cc1C(=O)Nc1ccc(C(=O)NCC(C)C)cc1	.	.	.	14.1*	.	-0.6	12.9*	5.2
CC1=CC2=NC(=O)/C(=C\c3cc(C)n(-c4ccccc4)c3C)C(=N)N2O1	.	.	.	0.6	.	-4.9	.	.
CCOc1cc2c(cc1OCC)C(c1ccc(OC)cc1)N(c1ccccc1)C(=O)C2 (stereo not drawn)	.	4.2	.	1.3	3.0	-4.1	.	.
CN(C)c1nc(N)nc(CSc2nc3cc(Cl)ccc3o2)n1	6.8	13.0	-5.0	-1.1	8.5	-5.7	.	.
O=C(O)c1cccc(NC(=S)NC(=O)C(c2ccccc2)c2ccccc2)c1	-4.1	-1.6	20.3	8.2	-0.3	-8.4	-0.5	-0.6
COc1ccc(-c2n[nH]c(C)c2-c2cc(OC)ccc2O)cc1	-3.2	-3.4	-5.1	8.6	-0.7	-9.9	0.3	1.1
Cc1cc(C)c2nc(NNC(=O)c3ccc(S(=O)(=O)N4CCCC(C)C4)cc3)sc2c1 (stereo not drawn)	.	.	.	17.9*	.	16.4	8.2*	-2.2
CCOC(=O)c1c(CSC(=N)N)n(-c2ccc(Br)cc2)c2cc(Br)c(OC(C)=O)cc12	.	.	.	33.8*	.	-9.2	-3.8	-19.5
CCOC(=O)c1c(-c2ccc(C)o2)csc1NC(=O)CSc1nncs1	-2.2	17.1	-9.5	-2.1	1.8	2.5	.	.
O=S(=O)(c1ccc(N2CCN(CCO)CC2)nc1)N1CCCCC1	-1.0	.	-16.5	21.5*	.	-18.7	-0.9	-2.2
CCOC(=O)c1ccc(NC(=O)c2ccccc2[N+](=O)[O-])cc1	.	.	.	-1.3	.	0.2	.	.
O=c1[nH]c(/C=C/c2ccccc2OC(F)F)nc2c1cnn2-c1ccccc1	.	.	.	15.2*	.	-11.2	8.8*	4.0
CC1CN(C2CCN(S(=O)(=O)c3ccccc3)CC2)CC(C)O1 (stereo not drawn)	0.6	.	-17.6	-0.6	.	-6.0	.	.
